From PubChem BioAssay (EPA / NIEHS)
Results filed as inconclusive are left out. Activity calls are given as the source filed them. How the source made its calls, unless noted: active means hit-call score of the fitted dose curve at least 0.9, where 1 is the maximum; inactive means score below 0.9.

Legend:
[1] = CCTE_Harrill_HTTr_Viability_MCF7: CCTE's 6-hour Cell Viability Assessment for the High-Throughput Transcriptomics (HTTr) Platform, in MCF-7 cells cultured in DMEM + 10% fetal bovine serum, Harrill Lab (AID 2284010)
Method in brief: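 PI exclusion, high-content imaging; 8-pt dilution series, 6 h exposure; bidirectional fit vs DMSO (neg. ctrl/baseline); gain of signal = loss of membrane integrity.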

[2] = CCTE_Harrill_HTTr_Apoptosis_MCF7: CCTE's 6-hour Apoptosis Assessment for the High-Throughput Transcriptomics (HTTr) Platform, in MCF-7 cells cultured in DMEM + 10% fetal bovine serum, Harrill Lab (AID 2284011)
Method in brief: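 Apoptosis in MCF-7 cells grown in DMEM with 10% fetal bovine serum was scored after a six hour exposure by high content imaging of caspase-3/7 activation (CellEvent Caspase 3/7 Green), with DMSO serving as negative control and baseline.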

[3] = CCTE_Harrill_HTTr_CellCount_MCF7: CCTE's Cell Proliferation Assessment for the High-Throughput Transcriptomics (HTTr) Platform, Harrill Lab (AID 2284012; active means hit-call score of the fitted dose curve at least 0.9, where 1 is the maximum;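 further: count of Hoechst-stained nuclei per well by high-content imaging in MCF-7 cells; cells exposed to compound for six hours; intended direction is loss of nuclei count meaning fewer cells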)
Method in brief: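 Readout: Hoechst nuclear count by high-content imaging. MCF-7, 8-point dilution series, 6 h exposure. Bidirectional fit vs DMSO baseline.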

[4] = system: Brachyury (BRA) Protein Expression, Deisenroth Lab, TBXT (gene 6862); assay: CCTE_Deisenroth_DEVTOX-GLR_legacy_Bra: (Legacy) CCTE's DevTox GLR-Endo Assay Evaluation of Brachyury (BRA) Protein Expression, Deisenroth Lab (AID 2284329)
Method in brief: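 Readout: percent Bra+ cells by high-content fluorescence imaging, Bra+ meaning mean intensity 5x BMAD over pluripotent control median. RUES2-GLR cells dosed twice over 48 h differentiation; DMSO-control median subtracted before concentration-response fitting.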

[5] = CCTE_Deisenroth_DEVTOX-GLR_legacy_CellCount: (Legacy) Viability Assessment in CCTE's DevTox GLR-Endo Assay, Deisenroth Lab (AID 2284331); details: actives raise or lower the signal
Method in brief: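 Nuclei count by fluorescence high-content imaging (5 fields/well) after 48 h differentiation of RUES2-GLR cells. Two exposures, 24 h apart; 1 nM - 200 uM series; n=4. Bidirectional fit vs DMSO.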

[6] = system: SRY-box transcription factor 17 (SOX17) Protein Expression, Deisenroth Lab, SOX17 (gene 64321); assay: CCTE_Deisenroth_DEVTOX-GLR_legacy_Sox17: (Legacy) CCTE's DevTox GLR-Endo Assay Evaluation of SRY-box transcription factor 17 (SOX17) Protein Expression, Deisenroth Lab (AID 2284341); details: actives raise or lower the signal
Method in brief: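 RUES2-GLR human pluripotent cells, seeded 24 h, then differentiated 48 h in defined media with two chemical exposures 24 h apart (1 nM - 200 uM, 10 points). Sox17+ fraction from high-content fluorescence imaging; bidirectional fit versus 0.2% DMSO.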

[7] = system: SRY-box transcription factor 2 (SOX2) Protein Expression, Deisenroth Lab, SOX2 (gene 6657); assay: CCTE_Deisenroth_DEVTOX-GLR_legacy_Sox2: (Legacy) CCTE's DevTox GLR-Endo Assay Evaluation of SRY-box transcription factor 2 (SOX2) Protein Expression, Deisenroth Lab (AID 2284346)
Method in brief: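 Read-out: fraction of Sox2+ cells by high-content fluorescence imaging of fixed RUES2-GLR cells after 48 h differentiation with two 24 h-spaced exposures. Positivity cutoff 5x BMAD above endoderm control median; 0.2% DMSO median subtracted.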

[8] = CCTE_Deisenroth_H295R-HTRF_384WELL_ESTRADIOL: CCTE's H295R-HTRF Assay Evaluation of Estradiol Concentration, Deisenroth Lab (AID 2284361); details: actives raise or lower the signal
Method in brief: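 Estradiol secreted into medium by H295R adrenocortical cells, quantified by HTRF after 48 h dosing over a nine-point 0.001 - 100 uM final range; gain or loss versus DMSO. Parallel ATP-luminescence viability readout; n=5 experiments.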

[9] = CCTE_Deisenroth_H295R-HTRF_384WELL_TESTOSTERONE: CCTE's H295R-HTRF Assay Evaluation of Testosterone Concentration, Deisenroth Lab (AID 2284373); details: actives raise or lower the signal
Method in brief: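 Testosterone secreted into medium was quantified by direct HTRF immunoassay after a 48 h treatment of H295R adrenocortical cells (nine concentrations, 0.001–100 uM final). Gain or loss fitted relative to DMSO; CellTiter-Glo viability read on same plates.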

[10] = CCTE_Deisenroth_H295R-HTRF_384WELL_CTOX: Cytotoxicity Assessment in CCTE's H295R-HTRF Assay, Deisenroth Lab (AID 2284380; active means hit-call score of the fitted dose curve at least 0.9, where 1 is the maximum)
Method in brief: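 Luminescent ATP viability readout (CellTiter-Glo 2.0), multiplexed on plates used for hormone sampling, after 48 h chemical exposure. Human H295R cells; final concentrations 0.001–100 uM in nine steps, technical triplicates, five experiments; DMSO baseline.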

[11] = molecular target: Estrogen receptor (Homo sapiens) (UniProt P03372); assay: CCTE_Deisenroth_AIME_96WELL_LUC_Active: CCTE's 96-well Estrogen Receptor Transactivation Assay with AIME metabolic competence (ERTA luciferase; metabolism positive), Deisenroth Lab (AID 2284023; active means hit-call score of the fitted dose curve at least 0.9, where 1 is the maximum)
Chain of Estrogen receptor (Homo sapiens) (P03372 whole entry, looked up): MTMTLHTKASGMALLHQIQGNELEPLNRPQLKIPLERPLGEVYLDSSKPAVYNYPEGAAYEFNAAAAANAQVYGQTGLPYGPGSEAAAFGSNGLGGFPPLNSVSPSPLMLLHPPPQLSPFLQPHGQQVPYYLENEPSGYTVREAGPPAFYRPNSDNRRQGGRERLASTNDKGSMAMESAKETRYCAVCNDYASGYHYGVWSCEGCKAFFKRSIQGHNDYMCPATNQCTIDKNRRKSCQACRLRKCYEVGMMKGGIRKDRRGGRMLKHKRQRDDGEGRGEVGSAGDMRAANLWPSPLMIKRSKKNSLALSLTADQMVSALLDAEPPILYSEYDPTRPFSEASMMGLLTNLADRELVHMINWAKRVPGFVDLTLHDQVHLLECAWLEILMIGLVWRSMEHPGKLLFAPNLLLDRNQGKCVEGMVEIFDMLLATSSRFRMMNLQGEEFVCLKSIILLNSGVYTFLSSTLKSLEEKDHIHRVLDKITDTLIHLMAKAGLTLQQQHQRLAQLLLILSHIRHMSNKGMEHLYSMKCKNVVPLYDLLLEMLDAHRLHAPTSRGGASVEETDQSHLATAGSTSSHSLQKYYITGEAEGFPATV
Method in brief: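 Metabolism-positive mode: induced rat hepatic S9 in alginate microspheres conditions test solutions (0.002 - 200 uM, 10 points) for 2 hours. VM7Luc4E2 ER luciferase reporter cells then exposed 24 h; positive-direction fit against 17beta-estradiol, n=4 typical.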

[12] = molecular target: Estrogen receptor (Homo sapiens) (UniProt P03372); assay: CCTE_Deisenroth_AIME_96WELL_LUC_Inactive: CCTE's 96-well Estrogen Receptor Transactivation Assay without AIME metabolic competence (ERTA luciferase; metabolism negative), Deisenroth Lab (AID 2284025; active means hit-call score of the fitted dose curve at least 0.9, where 1 is the maximum)
Method in brief: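 Metabolism-negative arm: chemicals (0.002–200 uM, 10 points) incubated 2 h with alginate-water microspheres, then medium moved onto VM7Luc4E2 cells for 24 h luciferase read-out. Positive direction vs 17beta-estradiol; n≥4 experiments.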

[13] = CCTE_Deisenroth_AIME_96WELL_CTox_Active: Cytotoxicity Assessment (CTOX) in CCTE's 96-well Estrogen Receptor Transactivation Assay with AIME metabolic competence (metabolism positive), Deisenroth Lab (AID 2284028; active means hit-call score of the fitted dose curve at least 0.9, where 1 is the maximum)
Method in brief: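 Cytotoxicity in VM7Luc4E2 breast cells after 24 h exposure to medium from a 2 h metabolic pre-incubation with induced rat hepatic S9 in alginate microspheres; fluorescent live-cell protease readout, 10-point series 0.002–200 uM, n=4.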

[14] = CCTE_Deisenroth_AIME_96WELL_CTox_Inactive: Cytotoxicity Assessment (CTOX) in CCTE's 96-well Estrogen Receptor Transactivation Assay without AIME metabolic competence (metabolism negative), Deisenroth Lab (AID 2284029; active means hit-call score of the fitted dose curve at least 0.9, where 1 is the maximum)
Method in brief: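 Cytotoxicity in VM7Luc4E2 breast cells was scored as loss of fluorescent signal from a live-cell protease substrate 24 h after exposure, using bidirectional curve fitting. Test media came from a 2 h metabolism-negative pre-incubation (alginate-water, no hepatic S9) of compounds at 0.002-200 uM, with at least four replicates.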

[15] = CCTE_Mundy_HCI_Cortical_NOG_NeuriteCount: CCTE's Neurite Outgrowth Assay in rat cortical cells for Neurite Count, Mundy Lab (AID 2284212);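 further: cells fixed about two days after chemical exposure began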
Method in brief: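 Rat cortical primary cells; compound added 2 h post-plating, 1/10 dilution of working solution. Anti-betaIII-tubulin/AF488 ICC; ArrayScan neurite count vs DMSO.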

[16] = CCTE_Mundy_HCI_Cortical_NOG_NeuriteLength: CCTE's Neurite Outgrowth Assay in rat cortical cells for Neurite Length, Mundy Lab (AID 2284213)
Method in brief: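 First, rat primary cortical cells were plated and, 2 h later, given test chemical as a 1/10 dilution. Finally, βIII-tubulin immunostaining enabled automated imaging of neurite length.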

[17] = CCTE_Mundy_HCI_Cortical_NOG_NeuronCount: CCTE's Neurite Outgrowth Assay in rat cortical cells for Neuron Count, Mundy Lab (AID 2284236; active means hit-call score of the fitted dose curve at least 0.9, where 1 is the maximum;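 further: neurons counted by imaging betaIII-tubulin and Hoechst stained cortical cells; cells exposed to compound for about 48 hours before fixation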)
Method in brief: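 Read-out: neuron number by high-content imaging of betaIII-tubulin (Alexa Fluor-488) and Hoechst-labelled rat primary cortical cells.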

[18] = CCTE_Mundy_HCI_Cortical_NOG_BPCount: CCTE's Neurite Outgrowth Assay in rat cortical cells for Branch Point Count, Mundy Lab (AID 2284237)
Method in brief: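 Measured 50.33 h after dosing, this morphology endpoint uses rat primary cortical cultures labelled for betaIII-tubulin. Branch points are quantified by high-content imaging, with DMSO as negative control and baseline.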

[19] = system: SRY-box transcription factor 2 (SOX2) Protein Expression, Deisenroth Lab, SOX2 (gene 6657); assay: CCTE_Deisenroth_DEVTOX-GLR_Endo_SOX2: CCTE's DevTox GLR-Endo Assay Evaluation of SRY-box transcription factor 2 (SOX2) Protein Expression, Deisenroth Lab (AID 2284412; active means hit-call score of the fitted dose curve at least 0.9, where 1 is the maximum)
Method in brief: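 Endpoint is percent SOX2-positive cells (SOX2+ count/total cells) minus 0.2% DMSO control, from high-content imaging of fixed, nuclear-stained RUES2-GLR cells. Dosing twice at 24 h intervals over 48 h differentiation, 1 nM–200 uM in 10 points.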

[20] = system: SRY-box transcription factor 17 (SOX17) Protein Expression, Deisenroth Lab, SOX17 (gene 64321); assay: CCTE_Deisenroth_DEVTOX-GLR_Endo_SOX17: CCTE's DevTox GLR-Endo Assay Evaluation of SRY-box transcription factor 17 (SOX17) Protein Expression, Deisenroth Lab (AID 2284413)
Method in brief: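 Human RUES2-GLR cells carrying an inducible fluorescent reporter are differentiated in defined media for 48 h and dosed twice, 24 h apart. After fixation and nuclear staining, imaging yields SOX17+ cell percentage relative to 0.2% DMSO-treated differentiated cells.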

[21] = system: Brachyury (BRA) Protein Expression, TBXT (gene 6862); assay: CCTE_Deisenroth_DEVTOX-GLR_Endo_BRA: CCTE's DevTox GLR-Endo Assay Evaluation of Brachyury (BRA) Protein Expression, Deisenroth Lab (AID 2284417)
Method in brief: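 RUES2-GLR human pluripotent cells, seeded 24 h, then differentiated 48 h in defined media with two chemical exposures 24 h apart (10-point series, 1 nM - 200 uM). Fixed, nuclear-stained, imaged; endpoint is percent BRA+ cells minus 0.2% DMSO control.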

[22] = CCTE_Deisenroth_DEVTOX-GLR_Endo_CellCount: Viability Assessment in CCTE's DevTox GLR-Endo Assay, Deisenroth Lab (AID 2284420)
Method in brief: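 Measured 48 h after dosing: fluorescent nuclei counted by imaging in human RUES2-GLR cells under defined differentiation media, tested at 1 nM - 200 uM. Values are percent cell-count change relative to 0.2% DMSO.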

[23] = system: SRY-box transcription factor 17 (SOX17) Protein Expression, Deisenroth Lab, SOX17 (gene 64321); assay: CCTE_Deisenroth_DEVTOX-GLR_Pluri_SOX17: CCTE's DevTox GLR-Pluri Assay Evaluation of SRY-box transcription factor 17 (SOX17) Protein Expression, Deisenroth Lab (AID 2284427; active means hit-call score of the fitted dose curve at least 0.9, where 1 is the maximum)
Method in brief: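 Using an inducible fluorescent SOX17 reporter in human pluripotent RUES2-GLR cells, compounds (1 nM - 200 uM) were given twice over 48 h differentiation. Percent SOX17+ cells minus DMSO control came from high-content image analysis.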

[24] = system: SRY-box transcription factor 2 (SOX2) Protein Expression, Deisenroth Lab, SOX2 (gene 6657); assay: CCTE_Deisenroth_DEVTOX-GLR_Pluri_SOX2: CCTE's DevTox GLR-Pluri Assay Evaluation of SRY-box transcription factor 2 (SOX2) Protein Expression, Deisenroth Lab (AID 2284428)
Method in brief: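 Percent SOX2+ RUES2-GLR cells, determined by fluorescence microscopy after 48 h and two 24-h-interval chemical exposures spanning 1 nM–200 uM, served as the endpoint. Values are expressed relative to 0.2% DMSO; total cell counts assessed viability.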

[25] = system: Brachyury (BRA) Protein Expression, Deisenroth Lab, TBXT (gene 6862); assay: CCTE_Deisenroth_DEVTOX-GLR_Pluri_BRA: CCTE's DevTox GLR-Pluri Assay Evaluation of Brachyury (BRA) Protein Expression, Deisenroth Lab (AID 2284429; active means hit-call score of the fitted dose curve at least 0.9, where 1 is the maximum)
Method in brief: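 RUES2-GLR reporter line; 48 h mesoderm differentiation; two exposures, 24 h apart; 1 nM - 200 uM, 10 points; nuclear stain, high-content imaging, 5 fields/well; endpoint = %BRA+ cells of total count minus 0.2% DMSO; n=4.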

[26] = CCTE_Deisenroth_DEVTOX-GLR_Pluri_CellCount: Viability Assessment in CCTE's DevTox GLR-Pluri Assay Evaluation of Total Cell Counts, Deisenroth Lab (AID 2284430)
Method in brief: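 Cytotoxicity readout: fluorescent nuclei counts by high-content imaging, expressed as percent change relative to 0.2% DMSO. Human RUES2-GLR pluripotent line differentiated 48 h, dosed twice at 24-h intervals across 1 nM - 200 uM (10 points).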

Measured: AC50

CC(CC(C)(C)C)CC(C)(C)C
inactive: [1] | [2] | [3]

NC(=O)c1ccc(-c2nc(-c3ccc4c(c3)OCO4)c(-c3ccccn3)[nH]2)cc1
inactive: [4] | [5] | [6] | [7]

Clc1ccc(COC(Cn2ccnc2)c2ccc(Cl)cc2Cl)cc1 (stereo unspecified)
active: [8] 0.703 µM | [9] 0.327 µM
inactive: [10]

COc1ccc(C=Cc2ccc(OC)cc2)cc1
inactive: [11] | [12] | [13] | [14]

CCN(CC)CCCC(C)Nc1nc(C)cc(Nc2ccc3nc(C)cc(N)c3c2)n1 (stereo unspecified)
inactive: [15] | [16] | [17] | [18]

C/C(=C\c1ccccc1)c1ccccc1
active: [11] 20.6 µM | [12] 37.2 µM

COc1ccc2[nH]c([S@@](=O)Cc3ncc(C)c(OC)c3C)nc2c1
active: [4] 67.9 µM | [5] 48.1 µM | [7] 56.1 µM | [19] 83.8 µM | [20] 33.8 µM | [21] 70.6 µM | [22] 47.9 µM | [23] 54 µM | [24] 66.6 µM | [25] 46.4 µM | [26] 31.3 µM
